Screening results as filed in PubChem.
SARS PLP yeast: qHTS of Yeast-based Assay for SARS-CoV PLP; S. cerevisiae expressing SARS-CoV PLpro, growth rescue; Potency, µM (titrated, usually from 32.9 µM), most hits filed as activators; hit rate 0.19% among 330,000; calls by dose curve; also: nearly all actives have a fitted effect of over 55% in size
Sm TGR block: qHTS Assay for the Inhibitors of Schistosoma Mansoni Peroxiredoxins. Schistosoma mansoni thioredoxin glutathione reductase (TGR), Q962Y6. purified TGR, DTNB reduction, TNB absorbance 405 nm. Potency, µM (titrated, usually from 114 µM), usual class: inhibitors. hit rate 3% among 360,000. AID 485364, 2010; active = well fitted inhibition curve with a large enough effect; inconclusive = small, poorly fitted or top-dose-only effect; inactive = no such curve, though single readings can be large or run the other way; also: nearly all actives have a fitted effect of over 60% in size
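TGR 20 nM + NADPH 100 uM (dispensed conc.), cpd preinc 15 min RT; start with NADPH (500 uM addition) then DTNB (15 mM addition). Kinetic TNB absorbance, 405 nm filter. Four-parameter Hill fit across titration.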
Hits are given with their value. Hits are enriched below; roughly 3% of the tested compounds scored in any of these assays.

`COc1ccc(-c2[nH]nc3nc(-c4cc(Br)ccc4OC)cc(C(=O)O)c23)cc1` gave Sm TGR block inactive.
Screening COc1ccc(-c2nnc(SCc3cc(=O)c4cc(C)cc(C)c4[nH]3)n2C)cc1 returned Sm TGR block inactive.
Screening Cc1ccc(NC(=O)c2c(NC(=O)c3ccco3)sc3c2CCC(C(C)(C)C)C3)c(C)c1 (centres undefined) returned Sm TGR block inactive.
Screening COc1cc(Cl)c(NC(=O)c2cc(S(=O)(=O)N3CCOCC3)cn2C)c(OC)c1 returned Sm TGR block inactive.
For CN(C)C(CNC(=O)c1cccc(S(=O)(=O)N2CC3(C)CC2CC(C)(C)C3)c1)c1ccco1 (centres undefined) the results were SARS PLP yeast inactive and Sm TGR block 25µM.
Screening CCOC(=O)C1CCCN(C(=O)c2cc(-c3ccco3)nc3ccccc23)C1 (centres undefined) returned SARS PLP yeast inactive.
Screening O=C(COc1ccccc1)Nc1nnc(SCc2cc(=O)c3ccccc3[nH]2)s1 returned Sm TGR block inactive.
Screening COCc1cc(C)nc2c1C(=O)NC(c1ccc(C)cc1)N2Cc1ccccc1 (centres undefined) returned Sm TGR block inactive.
`COc1ccc2c(c1)C(=O)/C(=C/C=C/c1ccccc1)CC2` gave SARS PLP yeast inactive and Sm TGR block 44.7µM.
COc1ccc(-c2nc(CS(=O)CC(=O)NCCc3ccc(C)cc3)c(C)o2)cc1OC (centres undefined) was read as SARS PLP yeast inactive and Sm TGR block 40µM.
For COc1ccc(NC(=O)Cn2c(SCc3ccc(F)cc3)nc3cccnc32)c(OC)c1 the results were Sm TGR block inactive.
Screening Cn1c(=O)c2c(nc(NCCc3ccccc3)n2Cc2cccc(Br)c2)n(C)c1=O returned Sm TGR block inactive.
For COCCNC(=O)CS(=O)Cc1nc(-c2ccc(Cl)cc2)oc1C (centres undefined) the results were SARS PLP yeast inactive and Sm TGR block inconclusive.
`COc1ccccc1-c1c(C)nn2c(N)c(-c3ccccc3)cnc12` gave SARS PLP yeast inactive and Sm TGR block inactive.
Cc1ccc(CS(=O)Cc2ccc(C(=O)NCc3ccccc3Cl)o2)cc1 (centres undefined) was read as SARS PLP yeast inactive and Sm TGR block inactive.
For Cc1ccc(NC(=O)c2cc(S(=O)(=O)N(C)C3CCCCC3)ccc2F)cc1C the results were Sm TGR block inactive.
Cc1ccc(N2CN(Cc3cccnc3)CNC2=S)c(C)c1 was read as SARS PLP yeast inactive and Sm TGR block inactive.
COCCCn1c(SCC(=O)n2c(C)c(C)c3ccccc32)nnc1-c1ccoc1C was read as SARS PLP yeast inactive and Sm TGR block 45µM.
COc1cccc(-c2nc(CS(=O)CC(=O)NCCc3ccccc3)c(C)o2)c1 (centres undefined) was read as SARS PLP yeast inactive and Sm TGR block 20µM.
CCc1ccc(NC(=O)C/C(C)=N/NC(=O)OCc2ccc(OC)cc2)cc1 was read as SARS PLP yeast inactive and Sm TGR block inactive.
CCc1cccc(NC(=O)CN2C(=O)COc3ccc(S(=O)(=O)N4CCC(C)CC4)cc32)c1 was read as Sm TGR block inactive.
For Cn1nnnc1Sc1ncnc2scc(-c3ccc(-c4ccccc4)cc3)c12 the results were SARS PLP yeast inactive.
`COC(=O)c1ccc(C(=O)OC)c(NC(=O)/C=C/C(=O)O)c1` gave SARS PLP yeast inactive and Sm TGR block 10µM.
Screening CN1CC(=O)N(CC(=O)Nc2ccc(OC(F)(F)F)cc2)c2ccccc2C1=O returned Sm TGR block inactive.
Screening COc1ccccc1Cn1c(CNS(=O)(=O)c2c(C)cc(C)cc2C)nc2cccnc21 returned Sm TGR block inactive.
For C#Cc1ccc([C@@H]2C=C(C(=O)O)O[C@H](OCc3ccc(CO)cc3)C2)cc1 the results were SARS PLP yeast inactive and Sm TGR block 35µM.
Screening COC(CN(C)C(=O)c1ccc(CS(=O)(=O)c2ccccc2C)o1)OC returned SARS PLP yeast inactive and Sm TGR block 50µM.
Cc1[nH]c2ccccc2c1NC(=O)CN1CCN(C(=O)c2ccco2)CC1 was read as SARS PLP yeast inactive and Sm TGR block 32µM.
COc1cc(CNC(=O)c2cnc(SC)nc2-c2ccccc2)cc(OC)c1OC was read as Sm TGR block inactive.
For Cc1cc(OC(C)C(=O)Nc2c(C(=O)c3ccc(F)cc3)oc3ccccc23)ccc1Cl (centres undefined) the results were Sm TGR block inactive.
Screening Cc1cccc(CS(=O)(=O)c2ncc(Cl)c(C(=O)Nc3nnc(C(C)C)s3)n2)c1 returned SARS PLP yeast inconclusive and Sm TGR block 40µM.
O=C1CC(N2CCN(c3ccccn3)CC2)C(=O)N1c1ccc(F)cc1 (centres undefined) was read as SARS PLP yeast inactive and Sm TGR block inconclusive.
`COc1ccc(/C=C2\CCc3ccccc3C2=O)cc1O` gave SARS PLP yeast inactive and Sm TGR block inactive.
Screening COc1ccc2nc3oc(C(=O)Nc4cccc(C(F)(F)F)c4)cc3cc2c1 returned Sm TGR block inactive.
For C#CCSc1nncn1C(=O)/C=C/c1ccccc1 the results were SARS PLP yeast inactive and Sm TGR block 71µM.
COc1cccc2cc(C(=O)Oc3ccccc3)c(=O)oc12 was read as SARS PLP yeast inactive and Sm TGR block inactive.
For CC(=O)N1c2ccc(S(=O)(=O)N3CCCCCC3)cc2CC1C(=O)NC(C)C (centres undefined) the results were Sm TGR block inactive.
For O=C(Nc1ccc(S(=O)(=O)Nc2ncccn2)cc1)c1ccccc1NS(=O)(=O)c1ccc(F)cc1 the results were SARS PLP yeast inactive.
CC1(C)Cc2nc3oc4c(=O)n(CC(=O)Nc5cccc(Cl)c5)cnc4c3cc2CO1 was read as SARS PLP yeast inactive and Sm TGR block inactive.
For Cc1ccc(S(=O)(=O)CCC(=O)Oc2ccc3c(C)cc(=O)oc3c2)cc1 the results were SARS PLP yeast inactive and Sm TGR block 22µM.
For O=C(NCCc1ccc(Cl)cc1)c1cccn1-c1nnc(N2CCCCC2)s1 the results were Sm TGR block inactive.
CC(C)C(C(=O)NCC1CCCO1)N(Cc1ccccc1)C(=O)CNS(=O)(=O)c1ccccc1 (centres undefined) was read as Sm TGR block 7.1µM.
`O=C(CCl)c1ccc2[nH]c(=O)oc2c1` gave SARS PLP yeast inactive and Sm TGR block 11.2µM.
Screening COc1cccc(CN2CCN(Cc3ccc(OC)c(OC)c3)CC2CCO)c1 (centres undefined) returned SARS PLP yeast inactive and Sm TGR block inactive.
Screening CCOc1ccc(C2c3c(oc4ccccc4c3=O)C(=O)N2CCCN2CCOCC2)cc1OCC (centres undefined) returned SARS PLP yeast inactive and Sm TGR block 22µM.
`COc1ccc2oc(C(=O)N3CCN(C(=O)c4ccco4)CC3)c(C)c2c1` gave SARS PLP yeast inactive and Sm TGR block 50µM.
`O=C(CCS(=O)(=O)c1cccs1)Nc1ccc(C(=O)Nc2ccccc2F)cc1` gave Sm TGR block inactive.
For Cn1c(SCC(=O)NCc2ccco2)nnc1-c1c[nH]c2ccccc12 the results were SARS PLP yeast inactive and Sm TGR block inactive.
CCOC(=O)c1c(-c2ccc(C)cc2)csc1NC(=O)c1cc(=O)c2ccc(C)cc2o1 was read as Sm TGR block inactive.
